The record followed here is PubChem BioAssay AID488890 (Southern Research Specialized Biocontainment Screening …, 2010).

The whole screen tested about 320,000 compounds, of which about 1,300 (0.41%) were called active. About 3% were inconclusive and are not listed. No rule for the calls is given here. These entries were drawn from the full list. Entries with a potency or affinity are not part of this list.

The assay in a line: growth inhibition of non-replicating M. tuberculosis (AID 488890).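 Also: plate controls were DMSO cells for no effect and high antibiotic wells for full effect.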 The conditions noted are these: Mycobacterium tuberculosis non-replicating, at 25 µM, stronger effect = higher value.
With `Cc1ccc(S(=O)(=O)N(C)C)cc1NC(=O)c1c(-c2c(F)cccc2Cl)noc1C`, the inhibition is -9.18%. Then `CCOc1ccccc1C(=O)Nc1nccs1`, with 5.93%. `O=C(Nc1nccs1)c1ccc(Cl)cc1[N+](=O)[O-]`: the inhibition stood at 0.86%. Regarding `O=C(Nc1nccs1)c1cc(Cl)ccc1[N+](=O)[O-]`, the inhibition is 12.9%. On to `CCOc1cccc2cc(C(=O)Nc3cc(C)on3)c(=O)oc12`, for which the inhibition amounted to 75.1%. With `Nc1nnc(-c2ccccc2F)s1`, the inhibition was 1%.

For the compound `O=C(/C=C/c1ccc(Cl)cc1)Nc1ccccc1N1CCOCC1`, the inhibition was -7.86%. The same measure for `O=c1[nH]c(=O)n(Cc2ccco2)c(O)c1/C=N/N1CCCCC1`: 1.03%; for `COCCN=C1NN=C(c2ccc(C)c([N+](=O)[O-])c2)CS1`: -8.83%. Then `N/C(=N\OC(=O)CCC1CCCC1)c1ccncc1`, with 60.9%. Then `N/C(=N\OC(=O)CC1CCCCC1)c1cccnc1`, with 73%; and `Cc1ccc(OCCN2CCN(c3nc(NCc4ccco4)c4ccccc4n3)CC2)cc1`, with 62.8%; and `OCCN1CCN(c2nc(NCc3ccco3)c3ccccc3n2)CC1`, with 9.79%.

For the compound `CCC1CCCCN1S(=O)(=O)c1ccc(NC(=O)c2nc(S(C)(=O)=O)ncc2Cl)cc1` (stereo not given), the inhibition was 66.2%. Then `CCN(c1ccccc1)S(=O)(=O)c1ccc(NC(=O)c2nc(S(C)(=O)=O)ncc2Cl)cc1`, with 37.2%; and `CCS(=O)(=O)c1ncc(Cl)c(C(=O)Nc2ccc(S(=O)(=O)N3CCCC(C)C3)cc2)n1` (stereo not given), with 58.5%; and `Cc1ccc(CS(=O)(=O)c2ncc(Cl)c(C(=O)Nc3ccc(OC(F)F)cc3)n2)cc1`, with -1.41%.

Regarding `CN(c1ccccc1)S(=O)(=O)c1ccc(NC(=O)c2nc(S(C)(=O)=O)ncc2Cl)cc1`, the inhibition was found to be 56%.

`CCc1ccc(NC(=O)c2nc(S(=O)(=O)Cc3ccccc3)ncc2Cl)cc1`: the inhibition came out at 0.81%. As for `Cc1ccc(F)cc1NC(=O)N1CCCN(C(=O)OC(C)(C)C)CC1`, the inhibition was -10.3%.

As for `O=C(CSc1ncn[nH]1)Nc1c(F)cc(F)cc1Br`, the inhibition was -11.1%.

`Cc1ccc(NC(=O)CC(C)c2ccccc2)cc1S(=O)(=O)N1CCOCC1` (stereo not given): the inhibition amounted to 10.4%.

`O=C(O)CNC(=S)N(Cc1ccccc1)Cc1cccnc1`: the inhibition turned out to be 6.66%. Then `O=C(CSc1nncs1)Nc1nccs1`, with -27.1%. As to `COCCN1CCn2c(nc3cc(NC(=O)Cn4nc(C)c5ccccc5c4=O)ccc32)C1`, the inhibition was -5.63%. On to `COc1ccc(OCCNc2cc(N3CCOCC3)ccc2[N+](=O)[O-])cc1`, for which the inhibition worked out at 26.3%. Then `COc1ccc(OCCNc2cc(N3CCCCC3)ccc2[N+](=O)[O-])cc1`, with 72.4%; and `Cc1ccsc1C(=O)C1CCCN(Cc2sc(N(C)C)nc2Cl)C1` (stereo not given), with -9.22%; and `CC1CC(c2ccccc2)n2nc(NC(=O)c3ccco3)nc2N1` (stereo not given), with 3.85%.

In the case of `CC1CCCC(NC(=O)CCCn2ncn3c(cc4occc43)c2=O)C1C` (stereo not given), the inhibition is -13.3%.

By inhibition is commonly meant the drop in the measured response relative to a control, in per cent.
